These results are taken from PubChem BioAssay (Tox21).

The target of assay [1] is Gonadotropin-releasing hormone receptor (Homo sapiens) (UniProt P30968). Briefly: Human gonadotropin-releasing hormone receptor (GnRHR) small molecule agonists, calcium flux assay in GnRHR-HEK293 cells (AID 1920063). Note: nearly all actives have a fitted effect of over 35% in size. The essentials: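 Fluorescence kinetics (480 nm excitation, 540 nm emission; 3 min, 1 s steps) report calcium mobilisation in human GnRHR-HEK293 cells in agonist mode. Dye incubation: 1 h, 37 C.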

Assay [2] deals with KiSS-1 receptor (Homo sapiens) (UniProt Q969F8). Briefly: Human kisspeptin (KISS1R) small molecule agonists, calcium flux assay in KISS1R-HEK293 cells (AID 1920064; active = well fitted activation curve with a large enough effect in the repeat runs). The essentials:
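Measures KISS1R agonism through calcium-sensitive dye fluorescence in stably transfected HEK293 cells, read for 3 min after pin-tool compound delivery; 15-point titrations in triplicate.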

A short description of assay [3]: G protein-coupled receptor (GPCR) small molecule agonists, calcium flux assay: HEK293 wild type cell line counter screen (AID 1920065). The essentials: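 Readout: fluorescence at 480 nm excitation/540 nm emission, sampled at 1 s intervals for 3 min. Cells had been cultured 18 h, then dye-loaded 1 h at 37 C before compound or ATP addition.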
A short description of assay [4]: p53 small molecule agonists, cell-based qHTS assay with rat liver microsomes (AID 1963578). In outline: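 Compound in DMSO added to p53RE-bla cells 5 h post-plating; rat microsomes/NADPH 0.5 mg/mL final; 16 h, 37 C; LiveBLAzer 2 h RT.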
Assay [5] is described as follows: p53 small molecule agonists, cell-based qHTS assay with rat liver microsomes: qHTS cell viability counter screen (AID 1963580). Note: nearly all actives have a fitted effect of over 45% in size. The essentials: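 In HCT-116 cells carrying a p53 response element-bla reporter, compounds were metabolically activated in situ by rat liver microsomes with NADPH over 16 h. Cell ATP content then served as the cytotoxicity measure.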
A short description of assay [6]: p53 small molecule agonists, cell-based qHTS assay (AID 1963582; active = well fitted activation curve with a large enough effect in the signal ratio in the repeat runs, not every such curve was filed as active; the % refers to the signal ratio; note: potency is the fitted concentration of half-maximal effect). The essentials: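 Compounds are pin-transferred in DMSO onto p53RE-bla cells and incubated 16 h at 37 C. The B/G FRET beta-lactamase substrate is then applied for 2 h at RT and fluorescence recorded.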
Assay [7] addresses 5-hydroxytryptamine receptor 2A (Homo sapiens) (UniProt P28223). Briefly: 5-hydroxytryptamine receptor 2A (HTR2A) small molecule antagonists, cell-based qHTS assay (AID 1963586). Note: nearly all actives have a fitted effect of over 45% in size. The essentials:
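Antagonist-mode intracellular calcium assay: DOI (4 nM) added after 5 min compound pre-incubation at room temperature to dye-loaded HTR2A-CHO cells. Fluorescence followed for 3 min, sampled every second.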

Assay [8] has the same target. Briefly: 5-hydroxytryptamine receptor 2A (HTR2A) small molecule agonists, cell-based qHTS assay (AID 1963587). Note: nearly all actives have a fitted effect of over 30% in size. In outline:
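HTR2A-CHO cells, plated 18 h at 37 C/5% CO2, dye-loaded 1 h at 37 C; compounds in DMSO added by pin tool (agonist mode). Intracellular calcium flux read as kinetic fluorescence on FDSS over 2 min at 1 s intervals.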

The target of assay [9] is Muscarinic acetylcholine receptor M1 (Homo sapiens) (UniProt P11229). Briefly: Cholinergic receptor muscarinic 1 (CHRM1) small molecule agonists, cell-based qHTS assay (AID 1963589). Note: nearly all actives have a fitted effect of over 35% in size. In outline:
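Each compound was tested at 15 concentrations across three independent runs on dye-loaded CHO cells stably expressing human CHRM1, reading intracellular calcium fluorescence kinetically at 1 sec intervals.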

Assay [10] is described as follows: cAMP Responsive Elements (CRE) small molecule antagonists, cell-based qHTS assay (AID 1963591; active = well fitted inhibition curve with a large enough effect in the signal ratio in the repeat runs, not every such curve was filed as active; the % refers to the signal ratio). The essentials:
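Inhibition of NKH477-driven (0.25 uM final) CRE-beta-lactamase signal in HEK293T cells, 3 h compound exposure at 37 °C, detected by FRET substrate fluorescence.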

Assay [11] addresses Beta-2 adrenergic receptor (Homo sapiens) (UniProt P07550). Nature of the assay: Adrenergic beta2 receptor (ADRB2) small molecule antagonists, cell-based qHTS assay (AID 1963592). Note: series mostly up to about 92 µM; nearly all actives have a fitted effect of over 50% in size. The essentials:
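Cells (CHO, stable ADRB2 overexpression) incubated 18-20hr at 37C; compounds added from DMSO; agonist mix (1nM isoproterenol, 100uM IBMX, 25uM Ro-20-1724) added; 0.5hr RT; d2-cAMP and anti-cAMP-cryptate added; 1hr RT; 665/615 nm read.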

Assay [12] has the same target. Nature of the assay: Adrenergic beta2 receptor (ADRB2) small molecule agonists, cell-based qHTS assay (AID 1963593).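 Note: CHO cells stably overexpressing human ADRB2.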 The essentials:
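CHO cells stably over-expressing ADRB2 were plated overnight at 37C, then dosed with compounds plus a stimulation mix containing 100uM IBMX and 25uM Ro-20-1724 for 0.5hr at room temperature. cAMP was measured by HTRF competition, 1hr.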

The target of assay [13] is D(2) dopamine receptor (Homo sapiens) (UniProt P14416). Nature of the assay: Dopamine D2 receptor (DRD2) small molecule agonists, cell-based qHTS assay (AID 1963594). Note: nearly all actives have a fitted effect of over 35% in size. The essentials: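 HEK293 cells stably expressing DRD2 were cultured 24 h at 37 C, then given Ro20-1724 (0.1 mM final) and compounds for 10 min at room temperature. NKH477 (200nM) was then added for 30 min. cAMP was read by HTRF.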

For assay [14] the target is unchanged. Briefly: Dopamine D2 receptor (DRD2) small molecule antagonists, cell-based qHTS assay (AID 1963595; active = well fitted inhibition curve with a large enough effect in the signal ratio in the repeat runs, with a control signal flat; the % refers to the signal ratio). In outline: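 HEK293 cells stably expressing DRD2, preincubated with 0.1 mM Ro20-1724 and compounds 10 min, were stimulated with 200 nM NKH477 plus 12 nM quinpirole for 30 min at room temperature; cAMP measured by HTRF (665/620 nm).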
Assay [15] in a line: Nuclear factor erythroid 2-related factor 2/antioxidant responsive element (Nrf2/ARE) small molecule agonists: luciferase reporter gene qHTS assay in human keratinocytes (AID 1919969). Note: nearly all actives have a fitted effect of over 35% in size. Note: potency is the fitted concentration of half-maximal effect.
The nature of assay [16]: p53 small molecule agonists, cell-based qHTS assay with human liver microsomes: qHTS cell viability counter screen (AID 1963579). Note: nearly all actives have a fitted effect of over 45% in size. In outline: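 HLM-supplemented (0.5 mg/mL final) and NADPH-supplemented (0.5 mg/mL final) p53RE-bla cultures, 4,000 cells per well, were dosed with compounds in DMSO for 16 h at 37 C; luminescent ATP detection (CellTiter-Glo, 30 min, room temperature) quantified surviving cells.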

The nature of assay [17]: p53 small molecule agonists, cell-based qHTS assay: qHTS cell viability counter screen (AID 1963581). Note: nearly all actives have a fitted effect of over 45% in size. Note: potency is the fitted concentration of half-maximal effect. The essentials: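 In the same plates used for the p53 bla reporter, HCT-116 cells given compounds for 16 h at 37 C received CellTiter-Glo; luminescence was recorded 30 min later at room temperature.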
Assay [18] has as its target Muscarinic acetylcholine receptor M1 (Homo sapiens) (UniProt P11229). Nature of the assay: Cholinergic receptor muscarinic 1 (CHRM1) small molecule antagonists, cell-based qHTS assay (AID 1963588). Note: nearly all actives have a fitted effect of over 40% in size. Note: potency is the fitted concentration of half-maximal effect. In outline: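 CHRM1-CHO calcium-flux assay, antagonist mode. Cells were seeded 18 h, dye-loaded 1 h at 37 C and given compound for 5 min at RT, then acetylcholine was added at 50nM. FDSS fluorescence was read 3 min; 15 concentrations, three runs.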

Assay [19] is described as follows: cAMP Responsive Elements (CRE) small molecule agonists, cell-based qHTS assay (AID 1963590). In outline:
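Cell line: CRE-bla HEK 293T; medium DMEM/10% dialyzed FBS/0.1 mM NEAA/1 mM pyruvate/25 mM HEPES; 3 h compound exposure; beta-lactamase FRET readout after 2 h substrate loading at RT.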

Assay [20] is described as follows: p53 small molecule agonists, cell-based qHTS assay with human liver microsomes (AID 1963577).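 Note: p53 response element beta-lactamase reporter cells with liver microsomes plus NADPH.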 In outline:
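Reporter activation was measured by LiveBLAzer fluorescence intensity in p53RE-bla cells, which had been exposed to compounds for 16 h at 37 C alongside 0.5 mg/mL human liver microsomes and 0.5 mg/mL NADPH (final concentrations).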

Values without a mark were called inactive. Inconclusive results are not listed. Activity calls are given as the source filed them. Unless noted, calls come from the whole dose curve.

Sequence of Beta-2 adrenergic receptor (Homo sapiens) (P07550 whole entry, looked up): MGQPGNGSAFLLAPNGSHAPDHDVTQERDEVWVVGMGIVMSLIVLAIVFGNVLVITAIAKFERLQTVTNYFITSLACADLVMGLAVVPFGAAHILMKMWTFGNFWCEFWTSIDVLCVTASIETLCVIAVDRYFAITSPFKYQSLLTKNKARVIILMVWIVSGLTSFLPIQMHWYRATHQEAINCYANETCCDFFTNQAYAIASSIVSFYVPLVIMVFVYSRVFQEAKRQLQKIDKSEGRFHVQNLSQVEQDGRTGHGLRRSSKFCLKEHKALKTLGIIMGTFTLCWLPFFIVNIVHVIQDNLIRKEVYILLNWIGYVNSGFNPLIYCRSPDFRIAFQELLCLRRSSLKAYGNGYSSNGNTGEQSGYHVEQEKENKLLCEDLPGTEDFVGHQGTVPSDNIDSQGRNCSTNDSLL
Sequence of KiSS-1 receptor (Homo sapiens) (Q969F8 whole entry, looked up): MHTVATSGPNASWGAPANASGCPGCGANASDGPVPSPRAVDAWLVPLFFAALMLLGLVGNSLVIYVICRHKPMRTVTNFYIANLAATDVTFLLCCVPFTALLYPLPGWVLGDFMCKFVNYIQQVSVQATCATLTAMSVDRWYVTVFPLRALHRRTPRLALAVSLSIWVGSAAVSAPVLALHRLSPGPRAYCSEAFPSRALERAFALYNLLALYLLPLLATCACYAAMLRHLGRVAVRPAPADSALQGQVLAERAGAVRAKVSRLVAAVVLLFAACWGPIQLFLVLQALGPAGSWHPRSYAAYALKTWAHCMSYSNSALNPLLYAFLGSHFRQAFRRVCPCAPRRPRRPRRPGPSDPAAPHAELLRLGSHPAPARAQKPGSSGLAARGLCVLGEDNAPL
Sequence of 5-hydroxytryptamine receptor 2A (Homo sapiens) (P28223 whole entry, looked up): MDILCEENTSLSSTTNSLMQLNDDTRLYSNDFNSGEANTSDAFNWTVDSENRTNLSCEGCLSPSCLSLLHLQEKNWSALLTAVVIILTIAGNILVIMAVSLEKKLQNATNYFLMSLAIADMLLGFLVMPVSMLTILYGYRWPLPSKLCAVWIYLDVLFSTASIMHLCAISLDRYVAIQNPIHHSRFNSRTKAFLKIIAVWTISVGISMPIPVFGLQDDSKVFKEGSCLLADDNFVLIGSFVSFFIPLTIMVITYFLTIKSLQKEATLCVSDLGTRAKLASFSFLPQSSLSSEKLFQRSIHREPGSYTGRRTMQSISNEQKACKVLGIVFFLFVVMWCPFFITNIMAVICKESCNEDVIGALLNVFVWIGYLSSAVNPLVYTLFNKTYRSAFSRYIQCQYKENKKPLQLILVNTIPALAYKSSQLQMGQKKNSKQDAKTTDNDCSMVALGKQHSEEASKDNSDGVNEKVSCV
Sequence of D(2) dopamine receptor (Homo sapiens) (P14416 whole entry, looked up): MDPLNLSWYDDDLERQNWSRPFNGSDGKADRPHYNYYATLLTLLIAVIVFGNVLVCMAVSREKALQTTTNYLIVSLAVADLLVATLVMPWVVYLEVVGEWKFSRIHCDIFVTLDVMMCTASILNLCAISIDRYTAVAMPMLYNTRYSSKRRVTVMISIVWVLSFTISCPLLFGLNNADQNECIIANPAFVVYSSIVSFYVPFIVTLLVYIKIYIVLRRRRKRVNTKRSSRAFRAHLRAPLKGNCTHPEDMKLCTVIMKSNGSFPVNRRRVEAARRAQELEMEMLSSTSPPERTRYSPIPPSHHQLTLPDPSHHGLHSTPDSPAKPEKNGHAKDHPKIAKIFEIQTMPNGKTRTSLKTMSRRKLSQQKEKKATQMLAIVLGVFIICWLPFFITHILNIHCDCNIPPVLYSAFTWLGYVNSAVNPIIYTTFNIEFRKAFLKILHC
Sequence of Muscarinic acetylcholine receptor M1 (Homo sapiens) (P11229 whole entry, looked up): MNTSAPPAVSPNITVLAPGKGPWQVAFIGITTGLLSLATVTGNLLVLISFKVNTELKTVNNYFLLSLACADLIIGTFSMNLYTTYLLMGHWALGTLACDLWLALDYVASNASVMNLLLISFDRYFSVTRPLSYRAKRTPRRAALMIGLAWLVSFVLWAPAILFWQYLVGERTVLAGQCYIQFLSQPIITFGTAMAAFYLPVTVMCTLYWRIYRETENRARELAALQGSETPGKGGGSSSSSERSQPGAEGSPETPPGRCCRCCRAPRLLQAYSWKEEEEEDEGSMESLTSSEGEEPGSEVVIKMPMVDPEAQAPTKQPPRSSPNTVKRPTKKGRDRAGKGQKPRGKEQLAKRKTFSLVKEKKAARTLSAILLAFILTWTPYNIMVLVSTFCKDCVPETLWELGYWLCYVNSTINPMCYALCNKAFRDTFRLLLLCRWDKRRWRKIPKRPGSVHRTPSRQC
Sequence of Gonadotropin-releasing hormone receptor (Homo sapiens) (P30968 whole entry, looked up): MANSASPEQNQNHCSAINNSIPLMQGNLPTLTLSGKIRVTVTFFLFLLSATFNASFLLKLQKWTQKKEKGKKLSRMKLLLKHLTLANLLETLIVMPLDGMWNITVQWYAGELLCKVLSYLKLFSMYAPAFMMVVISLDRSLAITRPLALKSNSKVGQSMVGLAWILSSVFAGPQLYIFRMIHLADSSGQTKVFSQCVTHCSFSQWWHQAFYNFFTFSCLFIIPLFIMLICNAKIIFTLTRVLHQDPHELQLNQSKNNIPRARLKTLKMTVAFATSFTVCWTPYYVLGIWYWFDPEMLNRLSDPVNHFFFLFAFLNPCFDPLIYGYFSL

For `COCCO`, the Potency entry in assay [1], in [4], in assay [5], in assay [6], in [7] and in [8] was “inactive” throughout. Besides, the Potency result in assay [9], in assay [10], in assay [11], in assay [12], in [13] and in assay [14] was “inactive” each time. Besides, the result in [2] and in [3] was inactive.
Take `CC(=O)C=O`: the Potency result in [15], in assay [1], in assay [4], in assay [16], in [5] and in [17] was “inactive” each time. For the same compound, the Potency entry in assay [6], in assay [7], in assay [8], in [18], in assay [9] and in assay [19] was “inactive” throughout. Besides, the Potency result in assay [10], in [11], in [13] and in [14] was “inactive” throughout. Moreover, the result in [2] and in assay [3] was inactive.
For the compound `Nc1nc(-c2ccc([N+](=O)[O-])cc2)cs1`, the Potency result in [1], in assay [20], in assay [4], in assay [16], in assay [5] and in assay [17] was “inactive” each time. Further, the Potency result in assay [6], in assay [8], in [18], in assay [9], in [19] and in assay [10] was “inactive” in each case. For the same compound, the Potency entry in [11], in assay [12], in assay [13] and in [14] was “inactive” each time. For the same compound, the outcome in assay [2] and in assay [3] was inactive.
Take `CCCCCCCCOc1ccccc1C(=O)Nc1ccc(C(=O)OCC[N+](C)(CC)CC)cc1`: the Potency result in assay [15], in assay [1], in [20], in [16], in assay [5] and in assay [17] was “inactive” in each case. Also, the Potency result in [9] and in assay [13] was “inactive” throughout. In addition, the outcome in [2] and in assay [3] was inactive.
Take `COc1cc(-c2nc(NC(=O)c3cc4cc(C)cc(C)c4n3CC(=O)O)sc2CCC2CCCCC2)c(OC)cc1Cl`: the Potency in [15] was 12.5 µM (active); in assay [17], 6.65 µM (active). Also, the Potency result in assay [1], in assay [20], in assay [4], in assay [16], in [7] and in assay [8] was “inactive” each time. Further, the Potency entry in assay [9], in assay [11] and in assay [14] was “inactive” throughout. For the same compound, the outcome in assay [3] was inactive.
With `CNCCC(Oc1ccccc1OC)c1ccccc1` (stereo not given), the Potency entry in [15], in assay [1], in assay [20], in assay [4], in assay [5] and in assay [8] was “inactive” throughout. For the same compound, the Potency entry in assay [9], in assay [19], in assay [10], in assay [13] and in assay [14] was “inactive” in each case. The result in assay [2] and in [3] was inactive. Further, in assay [18], the Potency was 16.3 µM (active).
As for `CC1(C)C(=O)N(CO)C(=O)N1CO`, the Potency entry in assay [15], in assay [4], in [16], in [5], in assay [6] and in assay [8] was “inactive” each time. Also, the Potency entry in [18], in [9], in assay [19], in [11], in assay [13] and in assay [14] was “inactive” in each case. Further, the result in [3] was inactive.
In the case of `OCCCCCCO`, the Potency result in [15], in [20], in assay [16], in [5], in [7] and in [8] was “inactive” in each case. Moreover, the Potency entry in assay [18], in [9], in [19], in assay [10], in assay [11] and in assay [13] was “inactive” each time. Besides, the Potency entry in [14] was “inactive”. Further, the outcome in assay [2] and in [3] was inactive. Besides, the Potency in [6] was 41.3 µM (active).
